Source: PubChem
This is one part of a sample in which hits are shown more often than they occur.
CBX7 AlphaScr: CBX7 inhibition, primary AlphaScreen. 1.1% of 66,000 active. AlphaScreen His6-CBX7 / biotin-H3K27me3 peptide binding; active compounds read low. normalised signal (fraction of DMSO) (test concentration not listed). AID 1224903. O95931; in the data active = normalised signal below about 0.5
Target sequence (O95931 whole entry, looked up): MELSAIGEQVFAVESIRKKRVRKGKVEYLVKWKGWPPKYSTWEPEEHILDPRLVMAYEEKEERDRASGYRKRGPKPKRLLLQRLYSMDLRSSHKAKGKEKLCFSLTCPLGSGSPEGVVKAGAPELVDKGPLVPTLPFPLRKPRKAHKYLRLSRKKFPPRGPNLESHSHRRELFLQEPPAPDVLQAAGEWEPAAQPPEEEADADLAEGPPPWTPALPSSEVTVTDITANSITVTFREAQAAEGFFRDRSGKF
* hit, by the source's call.

SMILES	CBX7 AlphaScr
CC(C)c1ccc(CN2CC(C(=O)Nc3ccc(Cl)cc3Cl)CC2=O)cc1 (stereo not given)	1
Oc1ccc(Nc2nc(-c3ccccn3)cs2)cc1	0.0014*
CCOC(=O)C1CCCN(C(=O)CCC(=O)Nc2ccc3nc(N4CCC(C)CC4)cc(C)c3c2)C1 (stereo not given)	1
C=CCN(CC=C)S(=O)(=O)c1ccc(C(=O)Nc2nnc(CC)o2)cc1	0.064*
Cc1cc(C)n(-c2nc3ccccc3nc2Nc2ccc3c(c2)OCCO3)n1	1.9
COc1cccc(CNC(=O)CCc2cn(Cc3ccc(C)cc3)c3ccccc23)c1	0.88
Cc1cc(Nc2cccc(C(F)(F)F)c2)c2cccc(C)c2n1	1.1
Cc1cc(C)cc(-n2ccnc2SCC(=O)Nc2cc(C(F)(F)F)ccc2Cl)c1	0.77
Cc1c(C(=O)Nc2ccccc2F)sc2ncn(CC(=O)N3CCCCC3C)c(=O)c12 (stereo not given)	0.98
O=C(O)CC(NCc1cccc(Oc2ccccc2)c1)c1ccc(F)cc1 (stereo not given)	1
Cc1ccc(OCc2nc(C#N)c(N3CCCCCC3)o2)cc1	0.4*
Cc1ccc2nc(SCC(=O)Nc3ccccc3F)[nH]c2c1	0.84
COc1ccc(OC)c(CNC(=O)CCCc2cn(C)c3ccccc23)c1	0.46*
CCOC(=O)c1cnc2ccc(Cl)cc2c1Nc1ccc(N2CCOCC2)cc1	0.58
CCOC(=O)Cn1c(=O)c(-c2cc(Br)ccc2NC)nc2cc3ccccc3cc21	0.84
CCC(=O)N1CCc2cc(S(=O)(=O)NCCN(C)Cc3ccccc3)ccc21	1.1
COc1cccc(-c2nnc(NC(=O)c3ccc(S(=O)(=O)N(C)Cc4ccccc4)cc3)o2)c1	0.1*
CC1CCc2oc3ccc(NS(=O)(=O)c4cccs4)cc3c2C1 (stereo not given)	0.64
COc1ccccc1-n1c2c(cc(C(=O)N3CCC(C)CC3)c1=O)C(=O)CC(C)(C)C2	1
COc1cc(OC)cc(-c2nnc(NC(=O)c3ccc(S(=O)(=O)N4CCC(C)CC4)cc3)o2)c1	0.98
Clc1ccc(Nc2c(-c3ccccn3)nc3cnccn23)cc1	0.8
Cc1ccc(OCC(=O)Nc2ccc3nn(-c4cccc(C(F)(F)F)c4)nc3c2)cc1C	0.93
Cc1ccc(Nc2c(-c3ccc(N4CCOCC4)cc3)nc3sccn23)cc1C	0.49*
O=C(Nc1nc(-c2ccccn2)cs1)c1cccc(Oc2ccccc2)c1	0.039*
Cc1cccn2c(Nc3ccccc3)c(-c3ccccn3)nc12	0.87
SMILES	CBX7 AlphaScr
CCOc1ccc(Nc2nc(-c3ccc(Cl)c(Cl)c3)cs2)cc1	0.82
O=C(Nc1nc(N2C(=O)c3ccccc3C2=O)n(-c2ccccc2)n1)c1ccc(F)cc1	0.09*
O=C(Nc1nc(-c2ccccn2)cs1)c1ccc(S(=O)(=O)N2CCCc3ccccc32)cc1	0.89
CC1CC(C)CN(S(=O)(=O)c2ccc(C(=O)Nc3nc(-c4ccncc4)cs3)cc2)C1 (stereo not given)	1
CCc1ccc(NC2c3ccccc3C(=O)N2c2ccc(Cl)cc2)cc1 (stereo not given)	0.68
Cc1cccc(-c2nc(C(=O)NCc3ccc(F)cc3)c(C)o2)c1	1
CCOC(=O)CNS(=O)(=O)c1ccc2[nH]cc(C(=O)O)c(=O)c2c1	0.71
Cc1nc(Nc2cccc(C(F)(F)F)c2)c2c3c(sc2n1)CCCC3	1.3
Cc1ccccc1OCC(=O)NCCc1nc2ccccc2[nH]1	1
CCOC(=O)c1ccc2nc(C)cc(Nc3ccccc3CC)c2c1	0.82
CC1CCN(c2nc(-c3ccccc3O)nc3ccccc23)CC1	1
Cc1ccc(-c2nc3ncccc3o2)cc1NC(=O)COc1ccc(Cl)cc1Cl	1
Cc1ccc2c(c1)N(CCC(=O)NCc1ccccn1)C(=O)CO2	0.34*
Cc1ccn2c(NC(=O)c3ccc(F)cc3)c(-c3ccc(F)cc3)nc2c1	1.1
CCN(CC)c1ncnc2sc(C(=O)Nc3ccc4c(c3)OCO4)c(C)c12	0.95
CCCCc1ccc(NC(=O)C(C(C)C)N2C(=O)c3ccccc3C2=O)cc1 (stereo not given)	1.2
O=C(Nc1nc(-c2ccncc2)cs1)c1ccc(S(=O)(=O)N2CCOCC2)cc1	0.97
CCOc1ccc(CN(C)CCc2ccccn2)cc1	0.47*
C=CCN1C(=O)c2ccccc2Sc2ccc(C(=O)NCc3ccccc3OC)cc21	1.1
CC1CCCN(S(=O)(=O)c2ccc(C(=O)Nc3nc(-c4ccccn4)cs3)cc2)C1 (stereo not given)	0.22*
CCN(CC)S(=O)(=O)c1ccc(C(=O)Nc2nnc(-c3cccs3)o2)cc1	0.73
COc1cccc(Nc2nc(-c3ccc(OC)c(Br)c3)cs2)c1	0.7
O=C(Cn1ncc2c1-c1ccccc1OC2)NCCCN1CCN(c2cccc(Cl)c2)CC1	0.93
CCOC(=O)c1cnc2ccccc2c1Nc1ccc(C)cc1	0.99
COc1ccc(Br)cc1CNC(=O)Cc1cn(C)c2ccccc12	0.91
SMILES	CBX7 AlphaScr
Cc1nc(SCC(=O)c2ccc3c(c2)OCCO3)c2cc(-c3ccccc3)sc2n1	1
CC(=O)N1CCc2cc(S(=O)(=O)NC(CC(C)C)C(=O)NC3CCCCC3)ccc21 (stereo not given)	0.95
COc1ccc(-n2c(Cc3cc(=O)[nH]c(=O)[nH]3)nnc2SCc2ccc(C)cc2)cc1	0.76
CCc1nnc(NC(=O)c2ccc(C(C)(C)C)cc2)s1	0.99
CCC(C(=O)NCc1ccc2c(c1)OCO2)N1C(=O)COc2ccc(C(C)(C)C)cc21 (stereo not given)	1
CC(C)c1ccc(Nc2c(-c3ccccn3)nc3ccccn23)cc1	0.21*
Clc1ccc(-c2csc(Nc3ccc(Oc4ccccc4)cc3)n2)cc1	0.54
CCOc1ccccc1C(=O)NCCc1cc2c(OC)ccc(OC)c2[nH]c1=O	1
COc1ccc(NC(=O)CCn2nc(-c3ccc(C)cc3)c3ccccc3c2=O)cc1	0.96
COc1ccc(CCNc2oc(COc3ccc(F)cc3)nc2C#N)cc1OC	0.55
O=C(O)c1cccc(Nc2nc(-c3ccccc3)cs2)c1	1
CCCCN(CC)S(=O)(=O)c1ccc(C(=O)Nc2nnc(CC)o2)cc1	0.079*
CCOc1ccc2c(c1)c(=O)c(S(=O)(=O)c1ccc(C)cc1)cn2CC(=O)Nc1ccc(F)cc1	1
CCOc1ccc2nc(N3CCCC(C(=O)N4CCN(CC)CC4)C3)sc2c1 (stereo not given)	0.43*
CCN1CCN(C(=O)CN2C(=O)CSc3ccc(S(=O)(=O)N(CC)CC)cc32)CC1	1
Cc1ccc(-c2nc3ccccn3c2Nc2ccc3c(c2)OCCO3)cc1	1
CCOc1ccccc1NC(=O)Cn1c(=O)n(Cc2ccc(OC)cc2)c(=O)c2cccnc21	1.2
CCOC(=O)c1cc2cc(OC)ccc2n1CCN(Cc1ccccc1)Cc1ccccc1	1
Cc1cc(NC(=O)c2c(-c3ccccc3)noc2C)no1	1.1
Cc1nc2c(C(=O)N3CCC4(CC3)OCCO4)cnn2c(C)c1Cc1c(F)cccc1Cl	1
O=C(Nc1ccc(N2CCCC2=O)cc1)c1ncn[nH]1	0.0091*
